Hits are enriched below; roughly 10% of the tested compounds scored in any of these assays.
12-hLO inh: inhibitors of human 12-lipoxygenase (ALOX12). Potency, µM (doses to about 57.1 µM), inactives show at the top dose activity change, negative = inhibition, usual class: inhibitors. P18054. AID 1452. purified 12-hLO, xylenol orange hydroperoxide absorbance. 0.12% of 150,000 active; active = well fitted inhibition curve with a large enough effect; inconclusive = small, poorly fitted or top-dose-only effect; note: potency is the fitted concentration of half-maximal effect; nearly all actives have a fitted effect of over 55% in size
Target sequence (P18054 whole entry, looked up): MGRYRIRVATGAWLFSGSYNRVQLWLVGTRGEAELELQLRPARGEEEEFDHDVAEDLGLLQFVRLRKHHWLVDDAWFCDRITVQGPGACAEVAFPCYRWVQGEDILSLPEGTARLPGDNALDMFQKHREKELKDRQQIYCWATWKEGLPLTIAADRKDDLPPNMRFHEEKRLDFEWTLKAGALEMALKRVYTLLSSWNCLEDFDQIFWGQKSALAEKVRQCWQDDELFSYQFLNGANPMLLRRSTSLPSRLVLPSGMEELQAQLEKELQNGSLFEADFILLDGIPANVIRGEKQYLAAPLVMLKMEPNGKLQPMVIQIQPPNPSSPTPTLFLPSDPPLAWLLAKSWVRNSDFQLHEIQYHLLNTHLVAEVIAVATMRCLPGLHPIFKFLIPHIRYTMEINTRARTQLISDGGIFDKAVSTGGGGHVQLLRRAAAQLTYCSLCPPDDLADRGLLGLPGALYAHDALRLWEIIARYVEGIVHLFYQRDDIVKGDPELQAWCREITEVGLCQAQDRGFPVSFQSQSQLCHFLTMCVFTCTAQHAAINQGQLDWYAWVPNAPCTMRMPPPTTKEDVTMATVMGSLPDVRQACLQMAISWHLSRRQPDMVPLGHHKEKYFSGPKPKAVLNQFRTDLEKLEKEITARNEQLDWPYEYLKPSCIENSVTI
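Hydroperoxide output read as Fe(III)-xylenol orange absorbance, 573-to-405 nm ratio, after 30 min reaction with 40 uM arachidonic acid. Enzyme: 150 nM purified human 12hLO, 15 min compound preincubation; 25 mM Hepes pH 7.0, room temperature.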
Lamin A splicing: modulators of lamin A splicing; Potency, µM (titrated, usually from 46.1 µM), for inactives: at the highest dose ratio change, negative = inhibition, most hits filed as inhibitors; HeLa LMNA splicing GFP/RFP minigene ratio, 48 h; AID 1487; 0.01% of 200,000 active; active = well fitted inhibition curve with a large enough effect in the signal ratio, with a control signal flat, not every such curve was filed as active; inconclusive = small, poorly fitted or top-dose-only effect, or effect the other way, or a change in a side signal; the % refers to the signal ratio; note: potency is the fitted concentration of half-maximal effect
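Read-out is the ratio of GFP to DsRed2 object intensity, acquired by 488 nm laser-scanning cytometry on HeLa lamin A-EGFP minigene reporter cells. Compound incubation 48 hrs at 37 °C in Opti-MEM with 2% FBS; DMSO 0.5% final.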
ALDH1A1 inh: blocks purified human ALDH1A1 activity. P00352. Purified ALDH1A1, NADH fluorescence, propionaldehyde substrate. Potency, µM (highest dose often 75.3 µM), without a hit: at the top dose activity, negative = inhibition, usual class: inhibitors. 7.3% of 220,000 active. AID 1030;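 note: potency is the fitted concentration of half-maximal effect; plate controls were no enzyme wells and a reference inhibitor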
HPGD inh: HPGD (human) dehydrogenase inhibition; 4.3% of 150,000 active; Potency, µM, inactives show at the top dose activity change, negative = inhibition, actives largely listed as inhibitors; purified HPGD, NADH fluorescence kinetic, PGE2 substrate; note: potency is the fitted concentration of half-maximal effect
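20 nM HPGD preincubated 15 min at room temperature with compound in 50 mM Tris-HCl pH 8, 0.01% Tween 20. Started with 1 mM NAD+ and 30 uM prostaglandin E2; NADH fluorescence (360/450 nm) read 5 times over 30-s intervals, last minus first.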
PNC assembly inh: perinucleolar compartment assembly inhibition | 3.1% of 140,000 active | PC3M PTB-GFP, PNC prevalence imaging, 16 h; active compounds read low | activity change (PNC), negative = inhibition, % at 10 µM;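 active = readout at or below -70, meaning at least 70% loss of cells showing the perinucleolar compartment, a nuclear body marking cancer cells; inconclusive = readout between -30 and a set limit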;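 note: plate controls were DMSO wells for no effect and camptothecin positive control wells for full effect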
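Read-out is percentage of cells bearing a perinucleolar compartment, from automated 20x imaging of fixed, Hoechst-stained PC3M PTB-GFP cells. Cells were seeded 4 h, then exposed 16 h to compound (23 nl of library stock) in duplicate plates.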
Starred values were filed as active, the others as inactive; ? = inconclusive; . = no result given; [ ] = dose if it differs, or a comment. Unless noted, calls come from the whole dose curve; as a rule, active = well fitted inhibition curve with a large enough effect (not every such curve was filed as active); inconclusive = small, poorly fitted or top-dose-only effect, or another doubt; inactive = no such curve, though single readings can be large or run the other way. Unless noted, % is set by controls: 0 for no effect and ±100 for the full control effect.

SMILES	12-hLO inh	Lamin A splicing	ALDH1A1 inh	HPGD inh	PNC assembly inh
COc1ccc(C2CC(c3ccc(Br)cc3)=NN2C(=S)Nc2ccccc2)cc1 (configuration not stated)	.	-10%[46 µM]	11µM*	.	.
O=C(CSc1ccc(-c2ccccc2)nn1)N1CCOCC1	2%	-8%	28µM*	-22%	2
COc1ccc(NC(=S)NN(C)C(=S)Nc2ccc(OC)cc2)cc1	-3%	?	?	-22%	-114*
Cc1ccc(N/N=C/c2c(C)c(C#N)c(=O)n(C)c2O)cc1C	.	.	0.79µM*	.	.
COc1ccccc1NC(=O)N1CCN(c2nnc(C)c3c(C)n(-c4ccccc4)nc23)CC1	.	-3%[46 µM]	.	.	.
Oc1ccc(C=NCC2COc3ccccc3O2)cc1 (configuration not stated)	-2%	9%	18µM*	-9%	-1
O=c1c(O)c(-c2ccc(O)c(O)c2)oc2c(OC3OC(CO)C(O)C(O)C3O)c(O)cc(O)c12 (configuration not stated)	-6%	.	?	28µM*	.
CCOC(=O)C1CSC(Cc2ccc(OCc3ccc([N+](=O)[O-])cc3)cc2)N1 (configuration not stated)	-8%	.	5%	-23%	.
O=C(Cc1ccccc1)c1nnc(-c2ccccc2)o1	.	.	8.9µM*	.	.
COCCNC(=O)c1c(N)sc2c1CCCC2	-23%	6%	?	?	7
COc1ccc(-n2nc3ccccc3n2)cc1	-7%	6%	5%	-29%	14
CCn1cc(C(=O)NCc2ccco2)c(=O)c2cc(S(=O)(=O)N3CCCCCC3)ccc21	-12%	?	8.9µM*	-24%	?
O=C(COC(=O)/C=C/c1ccco1)NCc1ccco1	.	.	-11%	.	.
CCOC(=O)c1nnn(-c2nonc2N)c1CSc1ccc(C)cc1	-20%	?	4.5µM*	-23%	3
COc1ccc(C2=C(C)C(N3CCC(C(=O)Nc4cc(C)ccc4C)CC3)=NS2(=O)=O)cc1	.	-11%[46 µM]	.	.	.
CC(=O)Nc1ccc(S(=O)(=O)N2CCN(C(C)CCc3ccccc3)CC2)cc1 (configuration not stated)	-7%	-7%	32µM*	2%	14
COC(=O)c1cc(NS(=O)(=O)c2ccc(N3CCCCC3)c([N+](=O)[O-])c2)cc(C(=O)OC)c1	-9%	16%	?	-12%	1
CCN(CC)S(=O)(=O)c1ccc(OC)c(NC(=S)Nc2cccc(C)c2)c1	-19%	-9%	11µM*	-14%	15
Cc1nn(C)c(C)c1NC(=O)CSc1nc(C2CC2)nc2c1cnn2-c1ccccc1	1%	5%	-8%	-24%	71
COc1cc2c(cc1OC)CN(Cc1ccc(C)s1)CC2	-5%	?	28µM*	-10%	11
CN(C(N)=S)c1ccccc1	-2%	12%	9%	-1%	1
CSc1ccc([C@H]2CN3CCC[C@H]3c3ccccc32)cc1	-27%[0.00818 µM]	.	-9%	-7%	.
O=C(CSCc1ccc(Cl)cc1)NN=C1CCCC1	-2%	3%	?	-3%	?
O=S(=O)(Cc1ccccc1Cl)CC(O)COc1ccccc1Cl (configuration not stated)	-10%	4%	-4%	11µM*	-18
COc1ccc2c(c1)CC/C(=C/c1ccco1)C2=O	0%	-6%	?	?	11
SMILES	12-hLO inh	Lamin A splicing	ALDH1A1 inh	HPGD inh	PNC assembly inh
CC1CCCN(C(=O)C(Cc2ccccc2)n2cccc2)C1 (configuration not stated)	-4%	4%	-2%	14µM*	21
COc1cccc(NC(=S)N2CCN(c3ccc([N+](=O)[O-])cc3)CC2)c1	.	.	7.9µM*	.	.
COc1ccc(OC)c(-n2c(=S)[nH]c3cc(C(=O)N(C)Cc4ccccc4)ccc3c2=O)c1	.	11%[9.22 µM]	?	.	.
O=C(CSc1nnc(-c2ccccc2)o1)c1ccc2c(c1)OCCO2	-1%	-9%	3.2µM*	-7%	3
CCCc1cc(C(=O)OC)c(NC(=O)CCCC(=O)O)s1	.	15%[46 µM]	8%	.	.
O=C(NCC1CCCO1)NC1CCCCC1 (configuration not stated)	0%	-10%	11%	28µM*	?
c1ccc2c(Cn3nnc4ccccc43)cccc2c1	-5%	?	?	28µM*	26
O=C(CN1CCc2ccccc2C1)c1cccs1	-21%	6%	7.9µM*	-22%	?
CCOC(=O)N1CCN(C(=S)NC)CC1	9%	19%	5%	-12%	55
CCOC(=O)c1cnc2ccc(OCC)cc2c1N1CCN(c2ccccc2)CC1	-11%	?	-5%	-5%	-19
CCN(CC)S(=O)(=O)c1ccc(N2CCCCC2)c(C(=O)Nc2ccccc2N2CCOCC2)c1	-9%	?	-6%	-14%	14
COc1ccc(Br)cc1CNC(=O)CSc1n[nH]c(-c2ccccc2)n1	.	3%[46 µM]	.	.	.
C[C@@H]1CCC2[C@](C)(CO)C(O)CC[C@@]2(C)[C@@]12CC[C@](CO)(CCO)O2 (some centres not stated)	0%	-16%	3%	-4%	.
CN1CCc2cc(O)c(O)cc2[C@H](c2ccccc2)C1	-6%	.	.	.	.
COc1ccc(C(=O)c2ccccc2)cc1	.	.	-9%	.	.
CC(C)CO/N=C1/C[C@@H](O)[C@@H](O)[C@@H]2[C@@H]3C(=O)N([C@@H](C)c4ccccc4)C(=O)[C@H]3CC[C@H]12	.	.	2%[13.5 µM]	.	.
CCC(C)NC(=O)c1cnn(-c2ccc(Cl)cc2)c1C1CCN(C(=O)OC(C)(C)C)CC1 (configuration not stated)	.	6%[46 µM]	.	.	.
CC1CCc2nc(NC(=O)CN3CCN(Cc4ccc5c(c4)OCO5)CC3)sc2C1 (configuration not stated)	-11%	?	14µM*	-18%	38
CC(C)(C)NC(=O)CSc1nc2ccc(NC(=O)CSc3nnnn3Cc3ccccc3)cc2s1	-1%	?	4µM*	8.9µM*	?
CCOCC(=O)Nc1nc2c(s1)C(=O)CC(C)(C)C2	0%	1%	?	?	-15
COc1ccc(Cl)cc1C(=O)CSc1nnnn1C1CCCC1	-10%	-2%	2µM*	.	-26
Cc1ccc(S(=O)(=O)/C(C#N)=C/c2c(N3CCOCC3)nc3ccccn3c2=O)cc1	-13%	3%	2%	16µM*	?
COCCNC(=O)CCCN1C(=O)CCn2nc(-c3cccn3C)cc21	.	-3%[46 µM]	.	.	.
CC(=O)Nc1cn(-c2ccccc2)nc1-c1ccccc1	.	?	2%	.	.
COC(=O)/C(=C\c1ccc(O)cc1)c1nc2ccccc2[nH]1	.	.	12µM*	.	.
CC(=O)CSc1nnc(-c2cnccn2)n1-c1ccccc1	-2%	-13%	-15%	-9%	19

Bioassay records from PubChem BioAssay.
